# “And” between values parts separate entries of the source, which are not always exact repeats. Equal entries are not always repeated. Compounds without any hit were thinned out: in the full panel of roughly 83,000, 20% have a hit.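 Each cell line was grown in a 96-well plate and treated with one concentration of compound for 48 hours. Values below 10 were considered active.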 A number with no mark means an inactive call. The source made the active and inactive calls.
# Test system: MCF7 breast
# Assay: NCI-60 one-dose screen, 48 h (100 = growth as untreated, 0 = no growth, -100 = all killed)
# Details: 10 µM unless noted
row,SMILES,growth
1,COc1c(/C=C/C=O)cc2c(c1OC)OCO2,-30% [100 µM] (active) and -83.3% [100 µM] (active)
2,O=C(/C=C/c1ccccc1)CCC1C(=O)c2ccccc2C1=O,48% [100 µM] and 57.5% [100 µM]
3,COc1ccc2c(c1)C(N)=C(c1ccccc1)C2=O,57.4% [100 µM] and 16.6% [100 µM]
4,O=Cc1ccc(-c2ccc(-c3ccc(CO)s3)o2)s1,-23.2% [100 µM] (active) and -100% [100 µM] (active)
5,Fc1cccc(F)c1C1SCc2nc3cc4ccccc4cc3n21 (stereo unspecified),-28.9% [100 µM] (active) and -2.13% [100 µM] (active)
6,C=C1C(=O)OC2CC3(C)CCCC(C)C3=CC12 (stereo unspecified),-91.8% [100 µM] (active) and -84.5% [100 µM] (active)
